This experiment can be described thus: cell-free Rh123 fluorescence quenching read-out – biochemical, dry powder samples, uHTS hits, counter-screen for mtPTP inhibitor project, dose response (AID 743361). The note with it: Rhodamine 123 fluorescence quenching counterscreen. On the technique in general: A counterscreen serves to expose hits that act by an unwanted route or on another target.

Structures are written as SMILES. Values without a mark were called inactive. Activity calls are given as the source filed them. The rule behind the calls is not given here.

The values that follow come from PubChem BioAssay AID743361 (Molecular Libraries Program, Specialized Chemistry Center, …, 2014).

Broadly, the IC50 is the midpoint of a concentration-inhibition curve.

On to `COc1ccc(Cl)c(C(=O)Nc2ccc(CCN3CCCCC3)cc2)c1`, for which the IC50 was over 100 µM.

With `O=C(Nc1ccc(F)cc1F)c1cc(-c2ccccc2)on1`, the IC50 is over 100 µM.

For `CN1CCN(c2ccc(NS(=O)(=O)c3cc(Cl)cc(Cl)c3)cc2)CC1`, the IC50 was over 100 µM.

With `CN1CCN(c2ccc(NS(=O)(=O)c3ccc(F)c(Cl)c3)cc2)CC1`, the IC50 was over 100 µM.

Regarding `O=S(=O)(Nc1ccc(CCN2CCCCC2)cc1)c1cccc(Cl)c1`, the IC50 was over 100 µM.

For the compound `COc1ccc(Cl)cc1S(=O)(=O)Nc1ccc(CCN2CCN(C)CC2)cc1`, the IC50 is over 100 µM.

Regarding `CN1CCN(c2ccc(Cl)cc2NC(=O)/C=C/c2cccc(F)c2)CC1`, the IC50 was over 100 µM.

For the compound `COc1ccc(Cl)c(C(=O)Nc2ccc(CN3CCOCC3)cc2)c1`, the IC50 is over 100 µM.

For `COc1ccc(Cl)cc1C(=O)Nc1ccc(CN2CCN(C)CC2)cc1`, the IC50 is over 100 µM.

As to `CN1CCN(c2ccc(NC(=O)c3cccc(OCc4ccccc4)c3)cc2)CC1`, the IC50 was over 100 µM.

With `COc1ccc(Cl)cc1S(=O)(=O)Nc1ccc(N2CCN(C)CC2)cc1`, the IC50 was over 100 µM.

`O=C(Nc1ccc(CN2CCCCC2)cc1)c1cc(Cl)ccc1O`: the IC50 was over 100 µM.

`Cc1cc(NC(=O)c2ccc(-n3cnnc3)cc2)no1`: the IC50 was over 100 µM.

`O=C(Nc1ccc(CN2CCCCC2)cc1)c1cccc(OCc2ccccc2)c1`: the IC50 was 55.4 µM (active).

For `O=C(Nc1cc(Cl)ccc1Cl)c1cc(-c2cccc(O)c2)on1`, the IC50 is 38.7 µM (active).

As for `O=C(Nc1ccc(CN2CCCCC2)cc1)c1cc(OCc2ccccc2)ccc1Cl`, the IC50 was 76.2 µM (active).

As for `COc1ccc(NC(=O)c2cc(-c3ccc(Cl)cc3)on2)cc1Cl`, the IC50 was over 100 µM.

For the compound `O=C(Nc1ccc(N2CCCCC2)cc1)c1cccc(OCc2ccccc2)c1`, the IC50 is over 100 µM.

As to `O=C(Nc1cccc(Cl)c1)c1cc(-c2cccc(O)c2)on1`, the IC50 was over 100 µM.

On to `COc1ccccc1C(=O)Nc1ccc(C(=O)N2CCCCC2)cc1`, for which the IC50 is over 100 µM.

Consider `O=C(Nc1ccc(CN2CCCCC2)cc1)c1cccc(Cl)c1`, for which the IC50 is over 100 µM.

For the compound `CN1CCN(Cc2ccc(NS(=O)(=O)c3cc(Cl)cc(Cl)c3)cc2)CC1`, the IC50 is over 100 µM.

With `COc1ccc(Cl)cc1C(=O)Nc1ccc(CCN2CCN(C)CC2)cc1`, the IC50 is over 100 µM.

For the compound `O=S(=O)(Nc1ccc(CCN2CCCCC2)cc1)c1cc(Cl)cc(Cl)c1`, the IC50 is over 100 µM.

`CCN(C(=O)c1cc(Cl)ccc1OC)c1ccccc1`: the IC50 was over 100 µM.

As for `COc1ccc(Cl)cc1C(=O)Nc1ccc(N2CCCCC2)cc1`, the IC50 is over 100 µM.

For `O=C(Nc1cccc(Cl)c1)c1cc(-c2ccc(Cl)cc2)on1`, the IC50 was over 100 µM.

Consider `COc1ccc(NC(=O)c2cc(-c3cccc(O)c3)on2)cc1Cl`, for which the IC50 was over 100 µM.

On to `CN1CCN(c2ccccc2NC(=O)c2ccc(OCc3ccccc3)cc2)CC1`, for which the IC50 is over 100 µM.

As to `CN1CCN(CCc2ccc(NS(=O)(=O)c3cc(Cl)cc(Cl)c3)cc2)CC1`, the IC50 was over 100 µM.

On to `O=S(=O)(Nc1ccc(CN2CCCCC2)cc1)c1cccc(Cl)c1`, for which the IC50 is over 100 µM.
